First the molecules themselves.
B1: VH:VL chains; a variant is named by its letters at X, in order (parent)
chain 1: QVQLVQSGAEVKKPGASVKVSCKASGYTFTDYXMHWVRQAPGQGLEWMGXVNPNXXXTTYNQKFEGRVTMTTDTSTSTAYMELRSLRSDDTAVYYCARXNXLDXWGQGTTVTVSS
chain 2: DIQMTQSPSSLSASVGDRVTITCSVSSSVSSIYLHWYQQKPGKAPKLLIYSTSNLASGVPSRFSGSGSGTDFTLTISSLQPEDFATYYCQVYSGYPLTFGGGTKVEIK

The other results are listed elsewhere or left out. The hit rate among all sequences tested is not known here.

Variants of B1 are the subject of this assay. Nature of the assay: yeast display scFab, FACS + sequencing. The note with it: with MET. The essentials: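 Round-3 sorted and input populations from a heavy-chain CDR mutant scFab yeast library were deep sequenced in two replicates. Sorting used FACS on cells labelled for 3 h at room temperature with 1 nM HGFR-Fc and anti-Myc in PBSB with 1% milk, keeping the top 50% antigen-positive cells. Any sequence seen in both antigen-positive samples was called a binder, while one seen only in the input was called a non-binder.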
Take SAEKDDGS: the antigen binding call is “no binding”. To DARGGAGA belongs “no binding”; to VGEKGDGV, “no binding”. SEKEGDAA: the antigen binding call was “no binding”.

YRGRGFVA: the antigen binding call is “binds”. As to YRGKGFVA, the antigen binding call was “binds”. To SRGRGFVA belongs “no binding”. To YRGRGFLV belongs “binds”. The result for FRGRGFVA reads “no binding”. As for YRGKGFVV, the antigen binding call is “binds”. As to VTTKSAVA, the antigen binding call was “no binding”. To DRRKAFSA belongs “no binding”; to VEEEGDAA, “no binding”; to VAGGDDVA, “no binding”. VEGTGDWD: the antigen binding call is “no binding”. For VRGRGFVV, the antigen binding call was “binds”. To YRGRGFVV belongs “binds”; to VRGKAFVV, “no binding”. Take VRAGADVV: the antigen binding call is given as “no binding”. The result for VATKGFVV reads “no binding”.

Regarding YRGKGYVV, the antigen binding call is on record as “binds”. To VRARGFVV belongs “binds”. For the variant FEKEADAF, the antigen binding call is “no binding”. The result for ATTGSASF reads “no binding”.

Take DAETAAAA: the antigen binding call is on record as “no binding”. The result for SRGRGSGA reads “binds”; that for SRGRDAWA, “no binding”. To STGTGSGA belongs “no binding”; to SRGRGAWS, “binds”; to SRGRGAWA, “binds”. To DAGRGAVS belongs “no binding”. Consider SRGRGVGA, for which the antigen binding call is “no binding”. The result for SRGRGAVS reads “binds”; that for VETGNDLV, “no binding”. To STGTGYVF belongs “no binding”. The result for AAKEGALV reads “no binding”; that for AKGRADVY, “no binding”; that for YARETAGV, “no binding”. With DRGRDDVD, the antigen binding call is “no binding”. To VRGRDDGV belongs “no binding”; to YRRGDDGD, “binds”; to DRAGDDGD, “no binding”.

For the variant DRRGDDGA, the antigen binding call is on record as “no binding”. Turning to YRGRDDGD, the antigen binding call was “binds”.

With YTEGDDGD, the antigen binding call is “no binding”. The result for YKRGDDLV reads “no binding”. Turning to YKRGDDGD, the antigen binding call is on record as “binds”. To AEGGTDVV belongs “no binding”. On to SREAADAV, for which the antigen binding call was “no binding”. Regarding VKATAVAV, the antigen binding call was “no binding”. The result for VKERGDAV reads “no binding”; that for VKEGGAVV, “no binding”; that for VKGRSDGV, “binds”.

Take VKARGSGV: the antigen binding call is “binds”. To VKTGGAVV belongs “binds”. To VGARNSGV belongs “no binding”; to VKTGGSWV, “no binding”. The result for VKAGGAGS chain 1 G44D reads “no binding”; that for VKGRADGV, “no binding”; that for VKARGAGS, “binds”. Consider VEGGGSGV, for which the antigen binding call is given as “no binding”. The result for SKGRSDGV reads “no binding”; that for VAARGFGS, “no binding”.

Values taken from the emibetuzumab library of Makowski et al. (2022).
